Test [1] can be described thus: Quantitative High-Throughput drug screen in 47 multiple myeloma cell lines against the NCATS MIPE library collection: KMS12PE_JCRB cell viability assay (AID 1918972). Note: nearly all actives have a fitted effect of over 30% in size. The following applies: KMS12PE myeloma viability, CellTiter-Glo ATP, 48 h; series mostly up to 45.8 µM. An outline of the steps: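 Myeloma cell lines, 500 cells per well, exposed to MIPE 4.0 library compounds for 48 h at 37C, 5% CO2. Viability from ATP by CellTiter-Glo luminescence; normalised to DMSO (100%) and media-only (0%) wells.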
For orientation: In ATP-based viability assays light output follows the ATP content of the culture.

Test [2] is described as follows: Quantitative High-Throughput drug screen in 47 multiple myeloma cell lines against the NCATS MIPE library collection: KMS21BM_JCRB cell viability assay (AID 1918974). The following applies: ATP luminescence, 48 h; viability: at 45.8 µM (top of the series) unless noted. An outline of the steps:
(§1)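 Primary qHTS used for cherry-picking: cells at 500/well, library compounds for 48 h (37C, 5% CO2), luminescent ATP assay.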

The nature of test [3]: Quantitative High-Throughput drug screen in 47 multiple myeloma cell lines against the NCATS MIPE library collection: OCIMY1_PLB cell viability assay (AID 1918979). Note: nearly all actives have a fitted effect of over 35% in size. The following applies: OCI-MY1 myeloma viability, CellTiter-Glo ATP, 48 h; series mostly up to 45.8 µM. An outline of the steps: (§2)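 500 cells/well per myeloma line exposed to pinned MIPE 4.0 compounds for 48 h at 37 °C, 5% CO2. Viability read as ATP by CellTiter-Glo luminescence, normalised to DMSO-only (100%) and media-only (0%) wells.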

Test [4] in a line: Quantitative High-Throughput drug screen in 47 multiple myeloma cell lines against the NCATS MIPE library collection: MM1S_ATCC cell viability assay (AID 1918980). Note: nearly all actives have a fitted effect of over 45% in size. The following applies: MM1S myeloma viability, CellTiter-Glo ATP luminescence, 48 h; series mostly up to 45.8 µM. An outline of the steps: as §2
A short description of test [5]: Quantitative High-Throughput drug screen in 47 multiple myeloma cell lines against the NCATS MIPE library collection: KMS28PE_JCRB cell viability assay (AID 1918983). Note: nearly all actives have a fitted effect of over 35% in size. The following applies: KMS28PE multiple myeloma viability, CellTiter-Glo ATP, 48 h; series mostly up to 45.8 µM. A digest of the protocol:
as §2

The nature of test [6]: Quantitative High-Throughput drug screen in 47 multiple myeloma cell lines against the NCATS MIPE library collection: L363_DSMZ cell viability assay (AID 1918984). Note: nearly all actives have a fitted effect of over 40% in size. As to conditions: L363 myeloma viability, CellTiter-Glo ATP luminescence, 48 h; series mostly up to 45.8 µM. A digest of the protocol:
as §2

Test [7] in a line: Quantitative High-Throughput drug screen in 47 multiple myeloma cell lines against the NCATS MIPE library collection: OCIMY7_PLB cell viability assay (AID 1918987). Note: nearly all actives have a fitted effect of over 65% in size. The following applies: OCI-MY7 myeloma viability, CellTiter-Glo ATP, 48 h; viability (% of DMSO): at 45.8 µM (top of the series). An outline of the steps: as §2
The nature of test [8]: Quantitative High-Throughput drug screen in 47 multiple myeloma cell lines against the NCATS MIPE library collection: U266_ATCC cell viability assay (AID 1919864). Note: nearly all actives have a fitted effect of over 35% in size. As to conditions: U266 myeloma viability, CellTiter-Glo ATP luminescence, 48 h; series mostly up to 45.8 µM. A digest of the protocol: as §2
Test [9] in a line: Quantitative High-Throughput drug screen in 47 multiple myeloma cell lines against the NCATS MIPE library collection: NCIH929_DSMZ cell viability assay (AID 1918978). Note: nearly all actives have a fitted effect of over 35% in size. The following applies: NCI-H929 myeloma viability, CellTiter-Glo ATP, 48 h; series mostly up to 45.8 µM. An outline of the steps:
as §2

A short description of test [10]: Quantitative High-Throughput drug screen in 47 multiple myeloma cell lines against the NCATS MIPE library collection: MM1R_ATCC cell viability assay (AID 1918981). Note: nearly all actives have a fitted effect of over 35% in size. As to conditions: MM1R multiple myeloma cells, CellTiter-Glo viability, 48 h; series mostly up to 45.8 µM. A digest of the protocol:
as §2

Test [11] can be described thus: Quantitative High-Throughput drug screen in 47 multiple myeloma cell lines against the NCATS MIPE library collection: SKMM1_PLB cell viability assay (AID 1919863). Note: nearly all actives have a fitted effect of over 35% in size. As to conditions: SKMM1 myeloma viability, CellTiter-Glo ATP, 48 h; viability: hits give low values. An outline of the steps: as §2
The nature of test [12]: Quantitative High-Throughput drug screen in 47 multiple myeloma cell lines against the NCATS MIPE library collection: KMS26_JCRB cell viability assay (AID 1918975). Note: nearly all actives have a fitted effect of over 45% in size. The following applies: KMS26 myeloma cells viability, CellTiter-Glo ATP, 48 h; series mostly up to 45.8 µM. A digest of the protocol:
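Myeloma cells (500 per well) were exposed to MIPE 4.0 compounds by pin transfer and incubated 48 hours at 37C, 5% CO2. Viability was read as ATP by CellTiter-Glo luminescence, normalised to DMSO (100%) and media-only (0%) wells.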

A short description of test [13]: Quantitative High-Throughput drug screen in 47 multiple myeloma cell lines against the NCATS MIPE library collection: KMS34_JCRB cell viability assay (AID 1918985). Note: nearly all actives have a fitted effect of over 40% in size. The following applies: KMS34 myeloma viability, CellTiter-Glo ATP luminescence, 48 h; series mostly up to 45.8 µM. A digest of the protocol: as §2
The nature of test [14]: Quantitative High-Throughput drug screen in 47 multiple myeloma cell lines against the NCATS MIPE library collection: OCIMY5_PLB cell viability assay (AID 1918988). Note: nearly all actives have a fitted effect of over 65% in size. As to conditions: OCI-MY5 myeloma viability, ATP luminescence, 48 h; series mostly up to 45.8 µM. An outline of the steps: as §2
A short description of test [15]: Quantitative High-Throughput drug screen in 47 multiple myeloma cell lines against the NCATS MIPE library collection: OPM1_PLB cell viability assay (AID 1918989). Note: nearly all actives have a fitted effect of over 40% in size. The following applies: CellTiter-Glo, 48 h; series mostly up to 45.8 µM. An outline of the steps: as §2
Test [16] can be described thus: Quantitative High-Throughput drug screen in 47 multiple myeloma cell lines against the NCATS MIPE library collection: MOLP8_DSMZ cell viability assay (AID 1918977). Note: nearly all actives have a fitted effect of over 45% in size. The following applies: MOLP8 myeloma viability, CellTiter-Glo ATP luminescence, 48 h; series mostly up to 45.8 µM. An outline of the steps: as §2
Test [17] in a line: Quantitative High-Throughput drug screen in 47 multiple myeloma cell lines against the NCATS MIPE library collection: LP1_DSMZ cell viability assay (AID 1918982). Note: nearly all actives have a fitted effect of over 35% in size. The following applies: LP1 myeloma viability, CellTiter-Glo ATP luminescence, 48 h; series mostly up to 45.8 µM. A digest of the protocol:
as §2

Test [18] is described as follows: Quantitative High-Throughput drug screen in 47 multiple myeloma cell lines against the NCATS MIPE library collection: KMS20_JCRB cell viability assay (AID 1918973). Note: nearly all actives have a fitted effect of over 45% in size. The following applies: CellTiter-Glo ATP, 48 h; series mostly up to 45.8 µM. An outline of the steps: as §1
Test [19] in a line: Quantitative High-Throughput drug screen in 47 multiple myeloma cell lines against the NCATS MIPE library collection: MMM1_PLB cell viability assay (AID 1918976). Note: nearly all actives have a fitted effect of over 35% in size. As to conditions: MMM1 myeloma cells viability, CellTiter-Glo, 48 h; series mostly up to 45.8 µM. A digest of the protocol: as §2

Results filed as inconclusive are left out. A number with no mark means an inactive call. The source made the active and inactive calls. Calls come from the whole dose curve; as a rule, active = well fitted curve in the direction sought with a large enough effect; inconclusive = small, poorly fitted or top-dose-only effect, or another doubt; inactive = no such curve, though single readings can be large; an effect the other way counts as inactive or inconclusive.
Potency is the fitted concentration of half-maximal effect.

As for `CC1(C)S[C@H]2[C@H](NC(=O)[C@@H](N)c3ccc(O)cc3)C(=O)N2[C@@H]1C(=O)O`, the Potency in [1] was 4.18 µM (active); in [2] it was 0.296 µM (active); in test [4], 5.9 µM (active); in test [5] it was 18.7 µM (active); in [6], 2.64 µM (active); in [7] it was 3.72 µM (active). Also, the Potency in [8] is 11.8 µM (active). The Potency entry in [3] was “inactive”.

Regarding `CCOC(=O)O[C@]1(C(=O)OCCl)CC[C@@H]2[C@H]3CCC4=CC(=O)C=C[C@]4(C)[C@@H]3[C@@H](O)C[C@@]21C`, the Potency result in [1], in test [9], in test [3], in [10], in test [5] and in test [6] was “inactive” in each case. Further, the viability (commonly a read-out of living cells in per cent, often relative to untreated cells) in test [11] was 124%.

Take `NC[C@@H]1O[C@@H](O[C@H]2[C@@H](O)[C@H](O[C@@H]3[C@@H](O)[C@@H](N)C[C@H](N)[C@H]3O[C@H]3O[C@H](CN)[C@@H](O)[C@@H](O)[C@H]3N)O[C@H]2CO)[C@H](N)[C@@H](O)[C@@H]1O`: the Potency entry in test [1], in test [12], in test [9], in [3], in [10] and in test [6] was “inactive” throughout. Further, the Potency result in test [13], in [14], in [15] and in [8] was “inactive” each time.

`COc1ccc(-c2coc3cc(O)ccc3c2=O)cc1`: the Potency result in test [1], in [9], in [3], in [4], in [10] and in test [17] was “inactive” each time. Moreover, the Potency result in test [13], in test [7], in [15] and in test [8] was “inactive” throughout. In addition, in test [16], the Potency was 0.0059 µM (active).

In the case of `C[C@]12CC[C@@H]3c4ccc(O)cc4CC[C@H]3[C@H]1C[C@@H](O)[C@H]2O`, the Potency result in [18], in test [9], in test [3], in [10], in test [17] and in test [13] was “inactive” in each case. Also, in test [15], the Potency entry was “inactive”. In addition, the Potency in test [12] is 0.0418 µM (active); in test [19], 13.2 µM (active); in test [14], 3.32 µM (active).

On to `COc1cc(Nc2ncc(F)c(Nc3ccc4c(n3)NC(=O)C(C)(C)O4)n2)cc(OC)c1OC`, for which the Potency is 1.05 µM (active) in [18]; 9.35 µM (active) in test [12]; 1.48 µM (active) in test [19]; 1.18 µM (active) in test [9]; 1.66 µM (active) in [3]; 6.62 µM (active) in test [10]. Besides, the Potency in test [5] is 0.833 µM (active); in test [13], 4.69 µM (active); in [14], 6.62 µM (active); in test [15] it was 1.87 µM (active). Besides, the Potency entry in test [4] and in test [8] was “inactive” each time.

Regarding `O=C1NC(=O)C(=Cc2ccc(-c3ccc(F)cc3)o2)S1`, the Potency is 2.09 µM (active) in [2]; 11.8 µM (active) in test [19]; 2.09 µM (active) in test [10]; 3.72 µM (active) in test [6]; 20.9 µM (active) in test [7]. Besides, the Potency entry in test [16] and in [8] was “inactive” throughout.

As to `CC(=O)OC1C(C)OC(Oc2c(-c3ccc(O)cc3)oc3cc(O)cc(O)c3c2=O)C(O)C1OC(C)=O` (configuration not stated), the Potency is 11.8 µM (active) in test [18]; 2.96 µM (active) in test [19]; 20.9 µM (active) in test [4]; 10.5 µM (active) in test [15]; 18.7 µM (active) in test [8]. Besides, the Potency result in test [9], in [5] and in [13] was “inactive” each time.

In the case of `O=c1[nH]cnc2c1ncn2[C@H]1CC[C@@H](CO)O1`, the Potency result in test [1], in [12], in [9], in [3], in [10] and in test [17] was “inactive” throughout. The Potency result in test [6], in test [14] and in test [8] was “inactive” throughout. The Potency in test [4] is 11.8 µM (active). Also, the viability in test [11] is 151%.

Consider `COc1ccc2c3c1OC1C[C@@H](O)C=C[C@@]31CCN(C)C2` (some centres not stated), for which the Potency entry in test [1], in [3], in [10], in test [17], in test [5] and in [13] was “inactive” each time. Moreover, in test [15], the Potency result was “inactive”. Further, the Potency in test [4] is 20.9 µM (active); in test [7], 4.18 µM (active); in [14] it was 10.5 µM (active). Further, in [11], the viability was 103%.

`CO[C@H]1C=CO[C@@]2(C)Oc3c(C)c(O)c4c(O)c(c5c(c4c3C2=O)NC2(CCN(CC(C)C)CC2)N=5)=NC(=O)C(C)=CC=C[C@H](C)[C@H](O)[C@@H](C)[C@@H](O)[C@@H](C)[C@H](OC(C)=O)[C@H]1C`: the values for the Potency in test [1], in [10] and in [14] were 11.8 µM (active), 10.5 µM (active) and 23.5 µM (active), respectively. The Potency result in [12], in [9], in [3], in [6], in [15] and in test [8] was “inactive” in each case. Also, the viability in test [11] is 99.2%.

Turning to `CO[C@@H](C(=O)N1Cc2[nH]nc(NC(=O)c3ccc(N4CCN(C)CC4)cc3)c2C1)c1ccccc1`, the Potency is 16.6 µM (active) in [18]; 1.87 µM (active) in test [2]; 11.8 µM (active) in test [9]; 20.9 µM (active) in test [4]; 20.9 µM (active) in test [10]; 6.62 µM (active) in test [5]. Further, the Potency in test [6] was 18.7 µM (active); in [14], 6.62 µM (active); in test [15], 8.33 µM (active). Besides, the Potency entry in test [3] was “inactive”.

Consider `O=C1c2c(O)cc(O)cc2O[C@H](c2cc(O)c(O)c(O)c2)[C@H]1O`, for which the Potency entry in test [1] and in [15] was “inactive” throughout. Further, the Potency in [12] was 20.9 µM (active); in [19], 10.5 µM (active); in test [16], 18.7 µM (active); in [4], 20.9 µM (active); in test [10], 23.5 µM (active); in test [17] it was 20.9 µM (active). The Potency in [5] was 20.9 µM (active); in [13], 11.8 µM (active); in test [14] it was 13.2 µM (active); in [11], 20.9 µM (active).

For `COc1cccc(-c2cc(=O)c3ccccc3o2)c1N`, the Potency is 7.43 µM (active) in [18], 0.332 µM (active) in test [9], 5.9 µM (active) in test [10] and 16.6 µM (active) in test [15]. The Potency result in [16] was “inactive”.
